Measurements taken from publication PMC5700166.
Residue numbers refer to the chain shown, from its start.

Assays:
Experiment in all cases: protein-binding microarray (PBM); PBM: ~300 nM protein, 6 mM HEPES pH 7.8, 80 mM KCl, 0.5 mM EDTA, 0.5 mM EGTA, 6% glycerol, 35 ng/ul poly-dIdC, 1% milk, 1 h, room temperature; Ap Aiptasia and Nv Nematostella (sea anemones) / Co Capsaspora / Aq Amphimedon (sponge) / Dm Drosophila / Hu human; RHD is the Rel homology domain; high values mean tight binding
Settings in all cases: dsDNA, one strand shown
[1] = target: T1, GST-Ap-NF-kB RHD (Exaiptasia pallida (Aiptasia), UniProt A0A913YAJ5 2-422)
T1 sequence: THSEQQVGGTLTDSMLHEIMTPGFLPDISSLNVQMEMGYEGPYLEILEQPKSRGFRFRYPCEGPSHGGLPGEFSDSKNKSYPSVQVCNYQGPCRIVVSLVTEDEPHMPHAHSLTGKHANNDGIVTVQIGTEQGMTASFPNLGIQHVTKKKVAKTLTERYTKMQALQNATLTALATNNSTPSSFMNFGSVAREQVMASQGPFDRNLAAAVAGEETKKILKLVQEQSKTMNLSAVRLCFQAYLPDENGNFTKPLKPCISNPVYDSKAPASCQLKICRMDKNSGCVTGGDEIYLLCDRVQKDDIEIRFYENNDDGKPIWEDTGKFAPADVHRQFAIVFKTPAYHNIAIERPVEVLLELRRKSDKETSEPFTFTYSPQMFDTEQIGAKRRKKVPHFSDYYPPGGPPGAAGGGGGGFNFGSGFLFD

[2] = target: T2, GST-Nv-NF-kB (Cys allele) (Nematostella vectensis, UniProt E5G601 2-411)
T2 sequence: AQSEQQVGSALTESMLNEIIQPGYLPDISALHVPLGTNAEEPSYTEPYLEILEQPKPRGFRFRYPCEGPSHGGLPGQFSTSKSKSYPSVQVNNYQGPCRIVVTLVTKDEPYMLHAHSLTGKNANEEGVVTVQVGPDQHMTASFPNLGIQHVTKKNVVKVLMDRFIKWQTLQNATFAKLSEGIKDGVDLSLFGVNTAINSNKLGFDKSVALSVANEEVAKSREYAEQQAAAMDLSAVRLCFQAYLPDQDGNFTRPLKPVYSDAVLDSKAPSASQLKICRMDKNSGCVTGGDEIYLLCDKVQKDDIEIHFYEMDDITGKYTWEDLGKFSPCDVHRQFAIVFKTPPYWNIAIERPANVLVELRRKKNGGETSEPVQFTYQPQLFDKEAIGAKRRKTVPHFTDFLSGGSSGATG

[3] = target: T3, GST-Nv-NF-kB (Ser allele) (Nematostella vectensis, UniProt A7UNT2 2-411)
T3 sequence: T2 sequence with Q21R, C66S, S207N, E215Q, V217A, E225K, A268E, D399E

[4] = target: T4, GST-Co-NF-kB (Capsaspora owczarzaki, UniProt F1ARL5 200-546)
T4 sequence: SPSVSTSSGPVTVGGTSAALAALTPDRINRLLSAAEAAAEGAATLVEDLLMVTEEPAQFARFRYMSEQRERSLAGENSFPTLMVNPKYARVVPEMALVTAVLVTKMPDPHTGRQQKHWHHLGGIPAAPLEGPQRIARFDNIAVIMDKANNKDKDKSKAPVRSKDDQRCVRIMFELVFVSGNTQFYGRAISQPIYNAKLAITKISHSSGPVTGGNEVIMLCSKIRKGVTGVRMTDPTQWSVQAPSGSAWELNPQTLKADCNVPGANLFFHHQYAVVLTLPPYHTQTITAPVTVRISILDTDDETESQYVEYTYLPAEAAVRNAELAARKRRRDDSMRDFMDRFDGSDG

[5] = target: T5, GST-Dm-Relish (Drosophila melanogaster, UniProt Q94527 99-473)
T5 sequence: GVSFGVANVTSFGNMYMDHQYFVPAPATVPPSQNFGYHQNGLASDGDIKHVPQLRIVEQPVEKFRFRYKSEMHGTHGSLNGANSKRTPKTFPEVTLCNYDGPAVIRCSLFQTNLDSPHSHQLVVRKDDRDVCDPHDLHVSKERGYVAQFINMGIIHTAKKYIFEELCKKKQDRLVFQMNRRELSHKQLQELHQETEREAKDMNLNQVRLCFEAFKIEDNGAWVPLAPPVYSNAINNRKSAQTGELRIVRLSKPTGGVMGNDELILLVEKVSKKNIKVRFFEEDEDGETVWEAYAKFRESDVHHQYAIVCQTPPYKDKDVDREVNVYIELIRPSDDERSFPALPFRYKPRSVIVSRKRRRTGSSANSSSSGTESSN

[6] = target: T6, GST-Aq-NF-kB (Amphimedon queenslandica, UniProt A9Y5G7 2-389)
T6 sequence: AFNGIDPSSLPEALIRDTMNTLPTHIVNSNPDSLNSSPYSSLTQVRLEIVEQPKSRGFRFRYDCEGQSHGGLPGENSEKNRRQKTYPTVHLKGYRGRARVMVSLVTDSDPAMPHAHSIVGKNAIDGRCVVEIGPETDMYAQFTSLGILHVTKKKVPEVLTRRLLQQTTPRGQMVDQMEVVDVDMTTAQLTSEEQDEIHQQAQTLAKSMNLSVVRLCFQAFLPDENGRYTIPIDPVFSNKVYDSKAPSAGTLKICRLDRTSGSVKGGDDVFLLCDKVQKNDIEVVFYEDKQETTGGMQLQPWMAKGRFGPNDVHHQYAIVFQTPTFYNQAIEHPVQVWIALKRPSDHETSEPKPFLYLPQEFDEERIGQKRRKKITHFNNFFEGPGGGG

[7] = target: GST-Hu-p50 (Homo sapiens, UniProt P19838 7-356)
GST-Hu-p50, sequence (P19838 7-356): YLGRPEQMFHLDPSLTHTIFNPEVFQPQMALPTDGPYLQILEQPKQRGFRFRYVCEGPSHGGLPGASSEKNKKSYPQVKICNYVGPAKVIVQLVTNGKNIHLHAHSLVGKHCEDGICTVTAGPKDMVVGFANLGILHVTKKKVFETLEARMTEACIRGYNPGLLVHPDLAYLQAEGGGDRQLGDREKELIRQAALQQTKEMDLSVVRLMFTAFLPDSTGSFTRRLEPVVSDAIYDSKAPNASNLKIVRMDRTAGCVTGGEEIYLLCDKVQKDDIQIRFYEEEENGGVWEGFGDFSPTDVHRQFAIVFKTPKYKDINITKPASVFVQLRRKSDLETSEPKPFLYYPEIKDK

Sequence | binding signal [1] [z-score] | binding signal [2] [z-score] | binding signal [3] [z-score] | binding signal [4] [z-score] | binding signal [5] [z-score] | binding signal [6] [z-score] | binding signal [7] [z-score]
CCGATTAACATCAATCACCCCCCTGATGTTAATCGGGTCTTGATTCGCTTGACGCTGCTG | 4.05 | 4.27 | 4.76 | 4.97 | 4.64 | 5.36 | 4.4
CCGATTAACATCACCGTCCCCCCTGATGTTAATCGGGTCTTGATTCGCTTGACGCTGCTG | 4.94 | 4.43 | 4.21 | 5.1 | 4.4 | 4.34 | 4.08
CCGATTAACATCAAGGGGGGTAATGATGTTAATCGGGTCTTGATTCGCTTGACGCTGCTG | 4.04 | 4.87 | 4.3 | 5.42 | 3.36 | 4.75 | 3.62
CCGATTAACATCACGGGAGTCCCTGATGTTAATCGGGTCTTGATTCGCTTGACGCTGCTG | 5.38 | 3.94 | 4.12 | 1.57 | 8.97 | 5.18 | 3.45
CCGATTAACATCACAACTTTCCCTGATGTTAATCGGGTCTTGATTCGCTTGACGCTGCTG | 3.73 | 5.95 | 6.13 | 4.34 | 2.04 | 5.94 | 4.21
CCGATTAACATCAATTTTTCCCCTGATGTTAATCGGGTCTTGATTCGCTTGACGCTGCTG | 7 | 8.62 | 11.5 | 11.2 | 5.15 | 5.96 | 6.59
CCGATTAACATCAGGGGGAGATATGATGTTAATCGGGTCTTGATTCGCTTGACGCTGCTG | 5.8 | 5.33 | 6.74 | 8.37 | 2.53 | 4.8 | 5.93
CCGATTAACATCAAGTCTCCCCCTGATGTTAATCGGGTCTTGATTCGCTTGACGCTGCTG | 6.67 | 5.33 | 7.25 | 8.63 | 2.82 | 4.5 | 5.75
CCGATTAACATCAGATATTCCCATGATGTTAATCGGGTCTTGATTCGCTTGACGCTGCTG | 3.86 | 3.21 | 3.17 | 2.8 | 1.78 | 2.67 | 1.97
CCGATTAACATCAGGGGGGAAGATGATGTTAATCGGGTCTTGATTCGCTTGACGCTGCTG | 4.86 | 5.5 | 5.9 | 7.62 | 3.64 | 4.85 | 4.98
CCGATTAACATCAGGGAATTTTATGATGTTAATCGGGTCTTGATTCGCTTGACGCTGCTG | 6.12 | 9.33 | 8.44 | 4.82 | 6.83 | 8.16 | 6.55
